FBW7 act = FBW7 E3 ligase activators, primary screen, biochemical, AlphaScreen, human | AlphaScreen FBW7–phospho-cyclin E peptide binding, activator screen | normalized activity (activation), % at 26.1 µM | 0.13% of 650,000 active; in the data active = normalized activity above about 1.9%;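 also: purified mutant Fbw7 with reduced substrate affinity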
MITF primary = MITF inhibitors, primary screen, biochemical, AlphaScreen, human; Microphthalmia-associated transcription factor (Homo sapiens), O75030; AlphaScreen MITF homodimerization, bead proximity signal; inhibition, % at 2.6 µM; 0.91% of 650,000 active; AID 1259374, 2018; in the data active = inhibition above about 50%;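 also: 0% = vehicle wells with protein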
TEAD-YAP inh = TEAD-YAP interaction inhibition, primary screen, TEAD-YAP interaction inhibitor project, luminescence, HEK-TIYL cells; TEAD-Gal4/YAP UAS-luciferase luminescence; inhibition, % at 9.12 µM; 1.4% of 640,000 active; AID 1259422, 2018; in the data active = inhibition above about 32%;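 also: 0% = median of test compound wells and 100% = reference inhibitor wells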
GPR151 ag = activators of human GPR151, primary screen, cell-based, PathHunter beta-arrestin, luminescence; G-protein coupled receptor 151 (Homo sapiens), Q8TDV0; PathHunter beta-arrestin GPR151 cells; activation, % at 11.2 µM; 1% of 650,000 active; AID 1508602, 2020; in the data active = activation above about 4.9%;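 also: 0% = median of compound wells and 100% = cells with positive control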
An asterisk follows results filed as active. Shown are actives, neighbours in structure and some others; about 3.5% of the full set was active somewhere.

SMILES	FBW7 act	MITF primary	TEAD-YAP inh	GPR151 ag
CCCC(=O)Nc1nnc(SCC(=O)NCc2ccccc2)s1	0	0	-4	2
O=C(N1CCCC1)N1CCc2nc(N3CCOCC3)[nH]c(=O)c2C1	0	-2	-2	0
COc1cc(/C=C/C(=O)N2CCC=CC2=O)cc(OC)c1OC	0	-9	78*	-2
Cc1ccc2nc(C)c(C(=O)N3CC(C)CC(C)C3)n2c1 (stereo not drawn)	2.1*	6	-1	-1
O=C(C1CCN(Cc2cccc(O)c2)CC1)N1CCN(Cc2ccccc2)CC1	0	48	4	0
COc1cccc(-n2c(SCC(=O)N3CCN(c4ccccc4OC)CC3)nc3n[nH]c(C)c3c2=N)c1	0	14	43*	1
COC(=O)C1=CN(CC23CC4CC(CC(C4)C2)C3)C=C(C(=O)OC)C1c1ccsc1	1.9*	-8	-3	-1
O=C(O)CNS(=O)(=O)Cc1ccccc1	0	-7	-2	-1
Cc1cc(/C=N/Nc2nc(N)ncc2[N+](=O)[O-])c(C)n1-c1ccccc1F	0	14	63*	-7
CC(NC(=O)c1cc(-c2ccccc2Cl)nc2ccccc12)c1ccccc1 (stereo not drawn)	0	15	18	0
CC(C)S(=O)(=O)C1=NSC2=NC(=O)/C(=C\c3ccc(Br)o3)C(=N)N21	-1	84*	8	0
Cc1cnc(Nc2ccccc2)nc1NCc1cccc(C(F)(F)F)c1	0	6	50*	2
CC(C)n1cnc2c(NCCO)nc(N3CCCC3CO)nc21 (stereo not drawn)	0	0	17	-1
CCN(CC)C(=O)C1CCCN(c2nc(NCc3nc4ccccc4[nH]3)c3ncn(-c4ccccc4)c3n2)C1 (stereo not drawn)	0	7	72*	0
COc1ccc(NC(=O)CCc2nc3cccnc3n2Cc2cccs2)cc1	0	2	1	2
O=C(Cc1cn(-c2ccc(Nc3ccc(N4CCOCC4)cc3)nn2)c2ccccc12)NCc1ccccc1	0	14	48*	-1
Cc1sc2nc(SCC(=O)NC3CCCC3)nc(N)c2c1C	0	-1	-5	0
Cc1cccc2c(=O)nc3n(c12)CC(O)=C3c1nc2ccccc2[nH]1	0	2	-5	0
Cc1c(C(=O)Nc2nc3ccccc3s2)sc2nc(C)n(C)c(=O)c12	0	0	45*	-2
O=C(NCC1CCC2(CCN(Cc3cc4ccccc4s3)CC2)O1)c1cccnc1 (stereo not drawn)	0	4	1	2
COc1cc2nc(N3CCc4ccccc4C3)nc(NCc3cccc(C(F)(F)F)c3)c2cc1OC	0	4	1	-2
CCNc1nc(NCC)n2c(SCC(=O)c3ccc(OC)c(OC)c3)nnc2n1	-1	69*	7	2
NC(=O)c1ccc(-c2nc(NC3CC3)c3ncn(-c4ccccc4)c3n2)cc1	0	23	36*	-3
Oc1c(C(Nc2ccccn2)c2ccc3c(c2)OCO3)ccc2cccnc12 (stereo not drawn)	-1	22	87*	0
CS(=O)(=O)C1=NSC2=NC(=O)/C(=C\c3ccc(Br)o3)C(=N)N21	-2	74*	12	-1
SMILES	FBW7 act	MITF primary	TEAD-YAP inh	GPR151 ag
CCC1CCC2(CC1)NC(=O)N(CC(=O)Nc1cc(C(=O)OC)cc(C(=O)OC)c1)C2=O (stereo not drawn)	0	12	-14	-1
COc1ccc(S(=O)(=O)Nc2ccc(C)cn2)cc1	2.5*	11	-9	-2
CSc1nc(N)nc(SCC(=O)c2ccccc2)c1C#N	0	-9	-22	0
CC1C(=O)NN=C1C(=O)N/N=C/c1cccs1 (stereo not drawn)	0	5	32*	-3
COc1ccc(CCNc2cc(Nc3cnccn3)nc(N)n2)cc1	0	-6	35*	-1
NC(=O)c1ccccc1Nc1cc(NC(=O)Cc2ccc(F)c(F)c2)ncc1C(F)(F)F	0	9	92*	1
Cc1ccc(-n2ncc3c(Oc4ccc(F)cc4)ncnc32)cc1	0	-1	58*	0
NS(=O)(=O)c1ccc(NC(=O)c2cc(-c3ccncc3)nc3ccccc23)cc1	0	19	10	1
O=C1Nc2ccc(S(=O)(=O)Nc3ccc([N+](=O)[O-])cc3)c3cccc1c23	0	5	-1	2
COc1ccc(CCNc2nc(-c3ccc(C(=O)N4CCN(C)CC4)cc3)nc3c2ncn3-c2ccccc2)cc1	0	8	41*	-2
Cc1cc(C)n2ncc(C(=O)Nc3cc(Cl)ccc3Cl)c2n1	0	-8	-5	1
O=C(Nc1cccc(-c2nc3ccccc3[nH]2)c1)c1cc(=O)c2ccccc2o1	2	-9	41*	0
Cc1sc(NC(=O)C(C)Oc2cccc(Cl)c2)c(C(N)=O)c1C (stereo not drawn)	0	9	-13	2
Cn1c(SCC(=O)Nc2ccc3nc(SCC(=O)Nc4ccccc4F)sc3c2)nnc1-c1ccccc1	0	-11	-1	0
O=[N+]([O-])c1ccc(Cc2nnc(-c3ccccc3Br)o2)cc1	0	1	32*	-2
OCCN1CCN(c2ncnc3ccc(Br)cc23)CC1	0	-18	39*	0
COc1cc(C2Nc3ccc(C(=O)c4ccccc4)cc3NC3=C2C(=O)CCC3)cc(OC)c1O (stereo not drawn)	0	-11	68*	-1
O=c1ccc(-c2ccc(F)cc2)cn1Cc1cccc(Cl)c1	0	6	17	1
Cc1[nH]n(-c2ccc(Cl)cc2)c(=O)c1C=Nc1ccc(S(=O)(=O)Nc2ccccc2)cc1	0	4	12	-2
CC(Nc1cccc2ccccc12)C(=O)N/N=C/c1cc([N+](=O)[O-])ccc1O (stereo not drawn)	0	24	67*	2
CCc1ccc(NC(CC(=O)c2ccc(C)cc2)c2ccc(Cl)cc2)cc1 (stereo not drawn)	0	1	-12	-1
COCCOC(=O)C1=C(C)NC(=O)NC1c1cccc(Oc2ccccc2)c1 (stereo not drawn)	0	-2	-1	0
COc1ccc(S(=O)(=O)OCC(F)(F)[N+](=O)[O-])cc1Br	0	-1	44*	1
CCOC(=O)[C@@H]1Nc2ccc(C(=O)O)cc2[C@@H]2C=CC[C@H]12	-1	74*	0	-1
COc1cc2c(cc1OC)C(COc1ccc([N+](=O)[O-])cc1)N(C(=O)c1ccc3c(c1)OCO3)CC2 (stereo not drawn)	2.1*	11	1	-1
C=CCn1c(COc2ccc(OC)cc2)nc2ccccc21	0	-4	-59	-1
CCCC(C)C(=O)Nc1ccc(F)c([N+](=O)[O-])c1 (stereo not drawn)	0	17	4	2
Cc1ccc(-n2nc3c(c2NC(=O)c2cc([N+](=O)[O-])ccc2Cl)CSC3)cc1	0	5	63*	-1
COc1ccc(C2=Nc3ccccc3C(C3CC3)=NN2)cc1	0	-4	-6	1
C=CCOC(=O)C1C(c2ccc([N+](=O)[O-])cc2)c2c([nH][nH]c2=O)CC1(C)O (stereo not drawn)	0	-9	-8	-2

Assay outcomes deposited in PubChem BioAssay by The Scripps Research Institute Molecular Screening Center.
